From PubChem BioAssay (NCATS) come the findings set out here.

Test [1] can be described thus: qHTS of pediatric cancer cell lines to identify multiple opportunities for drug repurposing: Primary screen for TC32 cells (AID 1347089). Further: nearly all actives have a fitted effect of over 60% in size. Further: potency means the concentration at half of the fitted maximal effect. On activity change, negative = cytotoxic: on the % scale 0 is the no-effect control and ±100 the full control effect. An outline of the steps: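 In the primary qHTS, MIPE compounds were tested at 11 concentrations (0.78 nM to 46 µM) and NPC compounds at 8 (0.59 nM to 46 µM) on TC32 cells for 48 h. CellTiter-Glo luminescence gave viability.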
Test [2] can be described thus: qHTS of pediatric cancer cell lines to identify multiple opportunities for drug repurposing: Primary screen for SJ-GBM2 cells (AID 1347091). Further: potency means the concentration at half of the fitted maximal effect.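 On activity change, negative = cytotoxic: plate controls were DMSO neutral control for no effect and bortezomib for full effect.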 The essentials: (§1)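 Eight- or eleven-point concentration series, 48 h treatment at 37 degrees C in growth media; readout CellTiter-Glo luminescence. Potency and efficacy were taken from the concentration-response curves.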
Background: Quantitative high-throughput screening tests each substance at several concentrations.

The nature of test [3]: qHTS of pediatric cancer cell lines to identify multiple opportunities for drug repurposing: Primary screen for A673 cells (AID 1347092). Further: nearly all actives have a fitted effect of over 45% in size. Further: potency means the concentration at half of the fitted maximal effect. On activity change, negative = cytotoxic: on the % scale 0 is the no-effect control and ±100 the full control effect. The essentials:
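48 h compound exposure, A673, 500-1,000 cells/well, 37 degrees C/5% CO2. MIPE: 11-point, 0.78 nM-46 µM; NPC: 8-point, 0.59 nM-46 µM (final). Readout CellTiter-Glo luminescence after 15 min RT.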

Test [4] can be described thus: qHTS of pediatric cancer cell lines to identify multiple opportunities for drug repurposing: Primary screen for SK-N-MC cells (AID 1347093). Further: potency means the concentration at half of the fitted maximal effect.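 On activity change, negative = cytotoxic: series mostly up to about 46 µM; plate controls were DMSO neutral control for no effect and bortezomib for full effect.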 The essentials:
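Metabolically active cells were quantified by ATP-dependent luminescence (CellTiter-Glo, 15 min at room temperature) following 48 h treatment. Cells had been plated at 500-1,000 per well and settled for 5 h beforehand.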

The nature of test [5]: qHTS of pediatric cancer cell lines to identify multiple opportunities for drug repurposing: Primary screen for BT-37 cells (AID 1347094). Further: potency means the concentration at half of the fitted maximal effect.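 On activity change, negative = cytotoxic: series mostly up to about 57 µM; plate controls were DMSO for no effect and bortezomib for full effect.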 An outline of the steps:
(§2)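 Readout: CellTiter-Glo luminescence, 48 h treatment. Controls DMSO (neutral) and bortezomib 2.3 µM final (positive). Potency and efficacy taken from primary-screen concentration-response curves.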

Test [6] is described as follows: qHTS of pediatric cancer cell lines to identify multiple opportunities for drug repurposing: Primary screen for NB-EBc1 cells (AID 1347095). Further: potency means the concentration at half of the fitted maximal effect.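 On activity change, negative = cytotoxic: plate controls were DMSO neutral control for no effect and bortezomib for full effect.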 An outline of the steps:
as §2

A short description of test [7]: qHTS of pediatric cancer cell lines to identify multiple opportunities for drug repurposing: Primary screen for DAOY cells (AID 1347090). Further: nearly all actives have a fitted effect of over 55% in size. Further: potency means the concentration at half of the fitted maximal effect.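 On activity change, negative = cytotoxic: series mostly up to about 46 µM; plate controls were DMSO for no effect and bortezomib for full effect.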 The essentials:
as §1

Test [8] in a line: qHTS of pediatric cancer cell lines to identify multiple opportunities for drug repurposing: Primary screen for U-2 OS cells (AID 1347096).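 Further: plate controls were DMSO wells for no effect and bortezomib positive control wells for full effect; nearly all actives have a fitted effect of over 50% in size.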 The essentials:
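Cells (500-1,000/well) in growth media were settled 5 h at 37 degrees C, then given compounds for 48 h. Viability was read as CellTiter-Glo luminescence. Primary runs used MIPE at 11 points (0.78 nM-46 µM) and NPC at 8 points (0.59 nM-46 µM); follow-ups used 11 points.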

Records with an inconclusive call do not appear. A number with no mark means an inactive call. Calls of active or inactive are those of the source. The call rests on the fitted dose curve; in most records, active means well fitted curve in the direction sought with a large enough effect; inconclusive means small, poorly fitted or top-dose-only effect, or another doubt; inactive means no such curve, though single readings can be large; an effect the other way counts as inactive or inconclusive.

Take `CCN(CC)CCCCNc1nc2cc(Cl)c(Cl)cc2nc1-c1ccc(-c2cccs2)s1`: the Potency result in test [1] is “inactive”. The Potency is 10.5 µM (active) in test [2]; 11.8 µM (active) in test [3]; 13.2 µM (active) in test [4]; 27.3 µM (active) in test [5]; 20.9 µM (active) in test [6].
For the compound `Cc1c(-c2cccc3c(CCCOc4cccc5ccccc45)c(C(=O)O)n(Cc4cccnc4)c23)c(COc2ccc(N3CCN([S+](=O)([O-])N(C)C)CC3)cc2)nn1C`, the Potency entry in test [1] and in test [8] was “inactive” in each case. Moreover, the Potency in test [7] was 23.5 µM (active); in test [4] it was 10.5 µM (active).
On to `Cc1c(C(=O)Nc2ccc(N3C[C@@H](C)O[C@@H](C)C3)nc2)cccc1-c1ccc(OC(F)(F)F)cc1`, for which, in test [1], the Potency result is “inactive”. Besides, the Potency in test [2] was 18.7 µM (active); in test [3], 7.43 µM (active); in test [4] it was 16.6 µM (active).
Regarding `N#CC1(c2cccc(C(=O)Nc3cc(Oc4ccc5nc(NC(=O)C6CC6)sc5n4)ccc3F)c2Cl)CC1`, the Potency result in test [1] and in test [2] was “inactive” each time.
Consider `C[C@H](CCC(=O)O)[C@H]1CC[C@H]2[C@H]3[C@@H](CC[C@]12C)[C@@]1(C)CC[C@@H](O)C[C@H]1C[C@@H]3O`, for which the Potency entry in test [1], in test [7] and in test [8] was “inactive” throughout. Further, the figures for the Potency in test [5] and in test [6] were 27.3 µM (active) and 14.8 µM (active), respectively.
On to `NCc1c[nH]c(=S)n1[C@H]1CCc2c(F)cc(F)cc2C1`, for which the Potency entry in test [1] and in test [8] was “inactive” in each case. Besides, the Potency in test [2] was 26.4 µM (active); in test [3] it was 18.7 µM (active); in test [4] it was 10.5 µM (active); in test [5], 30.6 µM (active).
As to `C[C@]12C=CC(=O)C=C1CC[C@@H]1[C@@H]2[C@@H](O)C[C@@]2(C)[C@@H]1CC[C@]2(O)C(=O)CO`, the Potency result in test [1], in test [7] and in test [8] was “inactive” in each case. In addition, the Potency in test [4] is 29.6 µM (active); in test [6] it was 14.8 µM (active).
On to `CC1=C(C(=O)Nc2cc3cn[nH]c3cc2F)C(c2ccc(C(F)(F)F)cc2)CC(=O)N1` (stereo unspecified), for which the Potency entry in test [1], in test [7], in test [5] and in test [8] was “inactive” in each case.
As to `CN[C@H]1[C@@H](O[C@@H]2[C@H](O[C@@H]3[C@@H](O)[C@@H](O)[C@@H](N=C(N)N)[C@@H](O)[C@@H]3N=C(N)N)O[C@H](C)[C@@]2(O)C=O)O[C@@H](CO)[C@@H](O)[C@H]1O`, the activity change, negative = cytotoxic was 6.69% [at 9.17 µM] in test [1]; 13.3% [at 9.22 µM] in test [2]; -1.15% [at 9.22 µM] in test [3]; -4.87% [at 9.22 µM] in test [4]; 3.99% [at 11.5 µM] in test [5]; 7.3% [at 9.22 µM] in test [6]. Also, the activity change, negative = cytotoxic in test [8] was 13% [at 9.22 µM].
For `COc1ccc(Cn2ccc3ccc(C(=O)NO)cc32)cc1`, the Potency result in test [1] and in test [2] was “inactive” each time. Besides, the Potency in test [3] was 14.8 µM (active); in test [4], 5.9 µM (active).
In the case of `CCC[C@H](N[C@@H](C)C(=O)N1[C@@H]2CCCC[C@H]2C[C@H]1C(=O)O)C(=O)OCC`, the Potency result in test [1], in test [7] and in test [8] was “inactive” each time.
Consider `CNc1nc(-c2ccc3c(N)n[nH]c3c2)cc(N2C[C@@H](C(=O)NC3CCCCC3)CC[C@@H]2C)n1`, for which, in test [1], the Potency result was “inactive”. Besides, the Potency in test [2] is 23.5 µM (active).
Regarding `CC(C)C[C@@H](C(=O)N[C@H](C(=O)OC1CCCC1)c1ccccc1)[C@H](O)C(=O)NO`, the Potency entry in test [1] and in test [8] was “inactive” each time. The Potency in test [2] is 20.9 µM (active); in test [3], 14.8 µM (active); in test [4], 18.7 µM (active); in test [5], 24.3 µM (active); in test [6], 18.7 µM (active).
Regarding `C=C[C@@H]1CN2CCC1C[C@@H]2C(O)c1ccnc2ccc(OC)cc12` (stereo partly specified), the Potency result in test [1], in test [2], in test [3], in test [4], in test [5] and in test [8] was “inactive” in each case.
For the compound `CC(C)[C@H](O)C(=O)N[C@@H](C)C(=O)N[C@@H]1C(=O)N(C)CCc2ccccc21`, the Potency result in test [1], in test [2], in test [5], in test [6] and in test [8] was “inactive” each time. For the same compound, the values for the Potency in test [3] and in test [4] were 23.5 µM (active) and 18.7 µM (active), respectively.
With `COc1ccc2nc3cc(Cl)ccc3c(Nc3cc(CN4CCCC4)c(O)c(CN4CCCC4)c3)c2n1`, the Potency entry in test [1], in test [7] and in test [8] was “inactive” in each case.
Consider `Cn1cnc(-c2cc3nccc(Oc4ccc(NC(=S)NC(=O)Cc5ccccc5)cc4F)c3s2)c1`, for which the Potency entry in test [1] is “inactive”. The Potency in test [2] is 0.0469 µM (active); in test [3] it was 29.6 µM (active).
On to `CC(C)C[C@H](NC(=O)c1cc2ccccc2s1)C(=O)N1CCN(C(=O)[C@H](CO)NS(=O)(=O)c2ccc(Cl)cc2Cl)CC1`, for which the Potency entry in test [1] is “inactive”. The Potency in test [2] was 18.7 µM (active); in test [3], 23.5 µM (active); in test [4] it was 10.5 µM (active); in test [5], 15.3 µM (active); in test [6] it was 26.4 µM (active).
On to `NC(=O)c1noc([C@H](CCCC2CCCCC2)CC(=O)NO)n1`, for which the Potency entry in test [1] and in test [8] was “inactive” in each case. Besides, the Potency in test [2] is 18.7 µM (active); in test [3] it was 9.35 µM (active); in test [4] it was 7.43 µM (active); in test [5] it was 21.7 µM (active); in test [6] it was 20.9 µM (active).
In the case of `CON(C)C(=O)N1N=C(c2cc(F)ccc2F)S[C@]1(CCCN)c1ccccc1`, the Potency was 4.7 nM (active) in test [1]; 0.001 µM (active) in test [2]; 0.001 µM (active) in test [3]; 0.001 µM (active) in test [4]; 0.001 µM (active) in test [6]. Besides, the Potency result in test [5] and in test [8] was “inactive” throughout.
With `NC(N)=Nc1nc(CSCCC(N)=NS(N)(=O)=O)cs1`, the Potency result in test [1], in test [2], in test [5] and in test [8] was “inactive” each time. The Potency was 11.8 µM (active) in test [3] and 10.5 µM (active) in test [4].
For `c1cc(OCCN2CCCCC2)cc(-c2n[nH]c3ccc(-c4ncn[nH]4)cc23)c1`, the Potency result in test [1], in test [2], in test [6] and in test [8] was “inactive” in each case. In addition, the Potency was 9.35 µM (active) in test [3], 16.6 µM (active) in test [4] and 19.3 µM (active) in test [5].
